# Laboratory results published in article PMC5540273 (PLoS ONE, 2017).
# Columns and labels:
# Conditions in all cases: concentration: 1 μM, replicates: in singlicate; n = 1
# RIPK4 = system: RIPK4
# RIPK5 = system: RIPK5
# ROCK1 = system: ROCK1
# ROCK2 = system: ROCK2
# ROS1 = system: ROS1
# [1] = system: RPS6KA4(Kin.Dom.1-N-terminal)
# [2] = system: RPS6KA4(Kin.Dom.2-C-terminal)
# [3] = system: RPS6KA5(Kin.Dom.1-N-terminal)
# [4] = system: RPS6KA5(Kin.Dom.2-C-terminal)
# [5] = system: T1, RSK1(Kin.Dom.1-N-terminal)
# T1 construct: gene RPS6KA1
# [6] = system: T2, RSK1(Kin.Dom.2-C-terminal)
# T2 construct: gene RPS6KA1
# [7] = system: T3, RSK2(Kin.Dom.1-N-terminal)
# T3 construct: gene RPS6KA3
# [8] = system: T4, RSK2(Kin.Dom.2-C-terminal)
# T4 construct: gene RPS6KA3
# [9] = system: T5, RSK3(Kin.Dom.1-N-terminal)
# T5 construct: gene RPS6KA2
# [10] = system: T6, RSK3(Kin.Dom.2-C-terminal)
# T6 construct: gene RPS6KA2
# [11] = system: T7, RSK4(Kin.Dom.1-N-terminal)
# T7 construct: gene RPS6KA6
# [12] = system: T8, RSK4(Kin.Dom.2-C-terminal)
# T8 construct: gene RPS6KA6
# S6K1 = system: S6K1
# SBK1 = system: SBK1
# SGK2 = system: SGK2
# 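Further: KINOMEscan kinase panel screen.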
SMILES,%Inh (RIPK4) [%],%Inh (RIPK5) [%],%Inh (ROCK1) [%],%Inh (ROCK2) [%],%Inh (ROS1) [%],%Inh [1] [%],%Inh [2] [%],%Inh [3] [%],%Inh [4] [%],%Inh [5] [%],%Inh [6] [%],%Inh [7] [%],%Inh [8] [%],%Inh [9] [%],%Inh [10] [%],%Inh [11] [%],%Inh [12] [%],%Inh (S6K1) [%],%Inh (SBK1) [%],%Inh (SGK2) [%]
Fc1ccc(-c2nc3n(c2-c2ccncc2)CCS3)cc1 [GI98581],0,0,11,0,3,35,0,10,0,0,22,1,7,18,11,0,88,33,21,6
Fc1ccc(-c2nc[nH]c2-c2ccncc2)cc1 [SB-217360],0,31,0,26,5,0,0,0,19,0,47,34,4,0,6,16,87,8,0,0
Cc1ccc(NC(=O)Nc2ccc(Cl)c(C(F)(F)F)c2)cc1-c1ccc(C(=O)Nc2ccncc2)cc1 [GSK1398470],0,0,0,0,14,0,0,17,0,2,3,5,0,9,14,2,22,15,64,0
Cc1ccccc1Cn1ccn2c(=O)cc(N3CCOCC3)nc12 [GSK2269905],0,0,0,0,0,23,0,12,0,25,0,9,20,11,0,0,17,0,4,0
COc1ccc(CSc2nnc(-c3ccc4nccn4c3)o2)cc1C(F)(F)F,0,0,14,0,3,11,21,22,1,18,44,12,10,8,6,30,0,0,0,4
O=C(Nc1n[nH]c2nc(-c3ccco3)c(Br)cc12)C1CCN(Cc2ccccc2)C1.O=C(O)[C@H](O)[C@@H](O)C(=O)O (stereo not drawn) [SB-742034],17,29,0,0,5,11,12,0,16,17,0,35,0,6,0,16,12,23,19,27
COc1ccc(Nc2nccc(-c3ccc(NC(=O)c4cc5cc(F)ccc5[nH]4)cc3)n2)cc1 [GSK1229496],0,0,18,10,26,0,0,0,0,13,36,0,20,0,0,20,6,1,17,0
CCn1c(-c2ccccc2)nc2cnccc21 [SB-733416],41,5,9,0,7,0,0,3,0,0,0,1,23,28,0,8,0,22,9,9
CC(C)c1ccc(O)cc1Nc1ccnc2ccc(C(F)(F)F)cc12 [GW482059],0,0,86,26,0,11,0,23,0,0,0,0,10,0,7,0,0,0,5,0
COc1cccc(C2=C(Nc3cc(Cl)c(O)c(Cl)c3)C(=O)NC2=O)c1 [SB-390767],13,7,11,11,0,5,0,6,18,0,0,11,37,0,0,0,0,20,0,11
COC(=O)c1cccc(NC(=O)NC2CCN(c3ccnc(Nc4ccc(F)cc4)n3)C2)c1 (stereo not drawn) [GSK1379725],18,0,0,0,0,0,0,0,16,8,0,5,0,3,0,0,0,0,17,0
O=c1cc(N2CCOCC2)nc2n(Cc3cccc(Cl)c3Cl)c3ccccc3n12 [GSK2299009],16,0,10,0,38,24,0,16,2,31,5,19,53,4,0,0,5,14,28,37
O=C(Nc1n[nH]c2cc(-c3ccsc3)ccc12)C1CC1 [SB-732932],35,8,7,0,0,12,17,0,13,26,19,27,0,71,16,29,24,13,44,4
Cn1cncc1C(=O)NC1CCN(c2ccnc(Nc3ccc(F)cc3)n2)C1 (stereo not drawn) [GSK1379717],33,20,0,19,0,0,0,0,0,16,12,5,0,0,12,0,15,7,16,7
Nc1nccc(-c2c(-c3ccc(F)cc3)ncn2C2CCN(Cc3ccccc3)CC2)n1 [SB-219980],7,34,34,0,10,0,0,0,0,0,41,41,0,4,5,30,63,6,35,0
COc1ccc(Nc2nccc(N3CCC(NC(=O)C(C)c4ccc(Cl)cc4)CC3)n2)cc1 (stereo not drawn) [GSK1379812],0,0,15,16,40,19,0,3,42,2,0,21,99.4,5,3,0,0,0,6,0
COc1cccc(CNC(=O)NC2CCN(c3ccnc(Nc4ccc(F)cc4)n3)C2)c1 (stereo not drawn) [GSK1379723],20,10,0,0,0,0,0,7,36,2,0,9,28,0,0,0,6,0,22,8
Cc1ccc(NC(=O)Nc2ccccc2F)cc1-c1ccc(C(=O)Nc2ccncc2)cc1 [GSK1398477],30,6,26,0,3,20,0,34,0,23,0,9,6,20,0,0,14,13,28,0
CC(C)c1cc(-c2ccc3c(N)n[nH]c3c2)nc(N)n1 [GSK2250882],4,0,28,20,23,13,3,0,25,14,0,18,0,0,5,0,17,0,16,0
Cl.Cl.Cl.N#Cc1ccc(CCNc2nccc(-c3cccc(CN4CCNCC4)c3)n2)cc1 [GSK2137462],0,19,33,41,6,0,0,19,5,10,0,0,0,0,13,0,31,34,24,0
COc1ccc2cc(-c3nc(-c4ccccc4C(C)C)[nH]c3-c3ccncc3)ccc2c1 [SB-660566],25,4,35,0,0,6,0,4,0,42,0,3,18,19,0,25,11,8,2,0
